# Reference: PubChem BioAssay (Tox21)
# Where “and” joins values, the source holds several entries; their conditions need not be identical. Identical values can stand only once. Inconclusive results are not listed. A number with no mark means an inactive call. Calls of active or inactive are those of the source. The call rests on the fitted dose curve; in most records, active means well fitted activation curve with a large enough effect in the repeat runs; inconclusive means weak or mixed curves; inactive means flat fitted curve, though single readings scatter.
# Experiment: A CellTox Green Cytotoxicity Assay to monitor cytotoxicity in HepG2 cells - 32 hour (AID 1224883); further: nearly all actives have a fitted effect of over 50% in size
# Details: CellTox Green fluorescence; series mostly up to 76.8 µM; cytotoxicity increase: at the top concentration
# Text: National Center for Advancing Translational Sciences [NCATS]
# NIH Chemical Genomics Center [NCGC]
# U.S. Environmental Protection Agency [EPA]
# National Institutes of Environmental Health Sciences [NIEHS]
# National Toxicology Program [NTP]
# Cell-based models are critical for drug discovery. Determining the natural cytotoxic effects resulting from test compounds is an essential research activity. A CellTox Green Cytotoxicity Assay to monitor cytotoxicity in real time of continues cell culture during 40 hours of the compound treatment was used to screen Tox21 10K library compounds in HepG2 cells. CellTox Green Cytotoxicity Assay is a nonlytic, homogeneous, biofluorescent method to measure cytotoxicity in cell culture after experimental manipulation. The assay system uses a proprietary asymmetric cyanine dye that is excluded from viable cells but preferentially stains the dead cell's DNA. […] Viable cells produce no appreciable increases in fluorescence. Therefore, the fluorescence signal produced by the binding interaction with dead cell DNA is proportional to cytotoxicity.
# The mixture of HepG2 cell suspension and reagents were dispensed at 600cells/6 ul/well in 1536-well tissue culture treated black solid bottom plates using a Multidrop dispenser. After the assay plates were incubated at a 37 C/5% CO2 incubator for 5 hours, 23 nL of compounds dissolved in DMSO, positive and negative controls was transferred to the assay plate by a pintool work station. The plates were incubated at 37 C for 40 hours. The fluorescence intensity were measured at 0h, 8h, 16h, 24h, 32h and 40h time points using ViewLux plate reader during compound treatment.
# On the % scale 0 is the no-effect control and ±100 the full control effect; potency means the concentration at half of the fitted maximal effect.
Structure (SMILES),cytotoxicity increase,Potency
C=CCc1ccccc1O,13.1%,–
COc1ccccc1N1CCNCC1,-2.2% [at 35.3 µM],–
Cc1ccc2c(C)cccc2c1,-3.48%,–
COC(=O)C1(O)c2ccccc2-c2ccccc21,-5.91%,–
NP(N)(=O)NC(=O)c1ccc(F)cc1,-3.04% [at 35.3 µM],–
CCC(C)(C)c1ccc(O)c(C(C)(C)CC)c1,–,30.6 µM (active)
COP(=O)(OC)OC(Br)C(Cl)(Cl)Br (stereo not given),13.3%,–
CC(C)(c1ccccc1)c1cc(-n2nc3ccccc3n2)c(O)c(C(C)(C)c2ccccc2)c1,-6.07% [at 35.3 µM],–
CCOC(=O)c1cncn1C(C)c1ccccc1 (stereo not given),1.78% [at 35.3 µM],–
O=S(=O)(Cl)Cl,-4.78%,–
CC(C)(C)NCC(O)c1ccccc1Cl (stereo not given),-0.726% [at 35.3 µM],–
c1ccc2c(c1)sc1ccccc12,17.6% [at 35.3 µM],–
C1CS1,4.71%,–
COc1ccc(C(O)(c2cncnc2)C2CC2)cc1 (stereo not given),-5.01%,–
C[C@H]1[C@@H]2Cc3ccc(O)cc3[C@@]1(C)CCN2C,-4.28% [at 200 µM],–
CCN(C(C)=O)c1cccc(-c2ccnc3c(C#N)cnn23)c1,-17.1% [at 35.3 µM],–
CN1CC[C@]23c4c5ccc(O)c4O[C@H]2[C@@H](O)C=C[C@H]3[C@H]1C5,15.4%,–
CCCC[N+](CCCC)(CCCC)CCCC,0.0965%,–
Clc1ccccc1,0.0679%,–
CCOP(=S)(OCC)SCSc1cc(Cl)ccc1Cl,-2.62%,–

Structure (SMILES),cytotoxicity increase,Potency
C[N+]1(CCF)[C@@H]2CC[C@H]1CC(OC(=O)C(O)(c1ccccc1)c1ccccc1)C2 (stereo not given in full),-1% [at 35.3 µM],–
CCCCCCCCCCCCCCCl,0.333%,–
CCOC(=O)C1OC1(C)c1ccccc1 (stereo not given),–,inactive
CCCCCCCCCCCCN=C(N)N,-4.96% [at 2.72 µM],–
[Cl-].[Cl-].[Hg+2],–,24.4 µM (active) and 3.09 µM (active)
CCC1(CCC(C)C)C(=O)NC(=O)NC1=O,-0.437%,–
C=CC(C)(CCC=C(C)C)OC(=O)c1ccccc1N (stereo not given),-1.3%,–
C[N+](C)(C)CCOC(=O)C(O)(c1ccccc1)c1ccccc1,-18.5% [at 35.3 µM],–
O=C(O)c1cc(Cl)ccc1Cl,-12.7%,–
O=C(O)CCCOc1ccc(Cl)cc1Cl,–,inactive
Cc1cnc(C2=NC(C)(C(C)C)C(=O)N2)c(C(=O)O)c1 (stereo not given),-2.7%,–
FC(Cl)(Cl)C(F)(Cl)Cl,0.264%,–
CCC(=O)O[C@@H]1C=C2CCC3C(CCC4(C)C3CC[C@@H]4OC(=O)CC)C2CC1 (stereo not given in full),-8.02% [at 35.3 µM],–
Cc1ccc(N)c(C)c1,–,inactive
O=C(NCNC(=O)NC1C(=O)NC(=O)N1CO)NC1C(=O)NC(=O)N1CO (stereo not given),-12.7%,–
C=CC(=O)NC(C)(C)CC(C)=O,-11.6%,–
Cc1ccccc1,-0.386%,–
O=S(=O)(c1ccccc1)c1ccccc1,-3.15%,–
O=C(O)C(Cl)(Cl)Br,-0.888%,–
CCCC[P+](CC)(CCCC)CCCC (tested in a mixture with another compound),0.794%,–
